High-throughput results (PubChem BioAssay)
The full list was thinned out, with hits kept by preference.
RBX1-CUL1 inh – blocks human RBX1-Cullin-1 di-ubiquitin formation; actives 0.6% (n = 140,000); P62877+Q13616; inhibition, % at 10 µM; in vitro K48 di-Ub FRET, acceptor:donor ratio, 45 min; AID 1347404; in the data active means inhibition above about 25%
Target sequence (P62877 whole entry, looked up): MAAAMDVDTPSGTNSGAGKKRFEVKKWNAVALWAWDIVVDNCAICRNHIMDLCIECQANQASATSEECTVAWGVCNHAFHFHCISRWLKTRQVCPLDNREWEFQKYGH
Target sequence (Q13616 whole entry, looked up): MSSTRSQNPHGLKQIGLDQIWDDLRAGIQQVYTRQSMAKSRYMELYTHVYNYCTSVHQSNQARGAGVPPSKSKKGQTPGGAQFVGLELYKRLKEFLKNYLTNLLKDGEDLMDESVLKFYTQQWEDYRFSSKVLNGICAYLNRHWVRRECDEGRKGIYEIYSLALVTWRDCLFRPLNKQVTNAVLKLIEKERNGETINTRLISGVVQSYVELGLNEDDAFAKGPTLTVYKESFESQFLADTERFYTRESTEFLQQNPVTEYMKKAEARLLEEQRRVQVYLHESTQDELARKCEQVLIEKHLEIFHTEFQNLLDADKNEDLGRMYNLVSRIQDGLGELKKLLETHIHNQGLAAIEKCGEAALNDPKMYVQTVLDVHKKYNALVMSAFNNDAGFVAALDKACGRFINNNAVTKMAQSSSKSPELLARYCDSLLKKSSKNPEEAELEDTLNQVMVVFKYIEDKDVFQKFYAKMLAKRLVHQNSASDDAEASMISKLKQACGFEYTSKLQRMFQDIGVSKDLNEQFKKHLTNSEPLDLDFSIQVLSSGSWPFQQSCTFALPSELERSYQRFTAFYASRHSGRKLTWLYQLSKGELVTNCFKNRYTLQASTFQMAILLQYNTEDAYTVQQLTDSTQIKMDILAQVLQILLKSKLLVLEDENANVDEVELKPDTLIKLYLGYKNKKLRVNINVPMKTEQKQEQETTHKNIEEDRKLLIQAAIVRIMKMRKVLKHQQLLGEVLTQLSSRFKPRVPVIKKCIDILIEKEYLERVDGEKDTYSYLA
* = called active by the depositor.

SMILES	RBX1-CUL1 inh
O=C1C=CC(=O)C(CCCC2=CC(=O)C=CC2=O)=C1	-9
COc1ccccc1N1CCN(CCCNC(=O)C2CCCN2Cc2ccccc2)CC1 (stereo unspecified)	-2
CC(=O)c1cc(CN2CCc3[nH]nc(-c4ccccc4)c3C2)cs1	6
Cc1ccc(OCCCOc2cccc(/C=C3\C(=O)NN(c4ccccc4)C3=O)c2)cc1	25*
CCOc1cc(/C=C2\C(=O)NN(c3ccccc3)C2=O)cc(Br)c1OCc1c(Cl)cccc1Cl	28*
O=C(Nc1ccc(-c2nc3cc(NC(=O)c4ccc(Cl)cc4)ccc3o2)cc1)c1ccc(Cl)cc1	-2
COc1cc(NC(=O)/C=C\c2ccc(C)o2)c(OC)cc1Cl	4
COc1cc(N2CCCC2)c(OC)cc1C=C1C(=O)c2ccccc2C1=O	48*
CCOC(=O)/C(=N\OC)c1csc(NC(c2ccccc2)(c2ccccc2)c2ccccc2)n1	4
O=C(O)c1ccc(Nc2nc(Cl)nc(Cl)n2)cc1-c1c2ccc(=O)cc-2oc2cc(O)ccc12	106*
COc1cc(C(=O)Nc2cc(OC)c(OC)c(OC)c2)ccc1OC(F)F	-5
O=C1C=CC([N+](=O)[O-])=CC(C(=O)/C=C/c2ccccc2)C1=O (stereo unspecified)	83*
CN1/C(=C\C=C2/SC(=S)NC2=O)C(C)(C)c2ccccc21	34*
COc1cc(C2C3=C(CC(C)(C)CC3=O)OC(=N)C2C#N)ccc1OCc1ccccc1 (stereo unspecified)	-2
Cc1c(Cl)cccc1NC(=O)CC(=O)Nc1cccc(Cl)c1C	-2
c1ccc2nc3c(nc2c1)c1ccccc1n3CN1CCCCC1	2
N=C1/C(=C/c2cccc(Br)c2)C(=O)N=C2SC(C(F)(F)F)=NN12	-2
C=CCn1c(CNc2ccccc2)nnc1SC(C)C(=O)N/N=C/c1ccc(N(CC)CC)cc1 (stereo unspecified)	-2
CCCCN1Cc2c(sc3c2CCCC3)N(C(C)=O)C1	5
O=C(Nc1ccccc1Oc1cccnc1)C1CCCN1CCc1ccccc1 (stereo unspecified)	-3
Cc1cccc(CS(=O)(=O)N2CCN(Cc3ccccc3)CC2)c1	12
O=C1NC(=S)N=C1Cc1cc(Br)cc(Br)c1O	7
Oc1ccccc1N=C(C(=Nc1ccccc1O)c1ccccc1)c1ccccc1	-5
CN=C1S/C(=C\c2ccc(-c3ccc(Cl)cc3C(=O)O)o2)C(=O)N1C	3
CCN1CC=C2C(C#N)C(=N)C(C#N)(C#N)C(c3cc(OC)c(OC)c(OC)c3)C2C1 (stereo unspecified)	-1
SMILES	RBX1-CUL1 inh
CCCOC(=O)c1cccc(N=C2NC(=O)/C(=C\c3cc(C(C)C)c(OC)cc3C)S2)c1	7
CCOc1ccc(CNC(C)(C)CO)cc1Cl	6
CC(OC(=O)CCC(=O)Nc1ccc(C(=O)OC(C)C(=O)c2ccccc2)cc1)C(=O)c1ccc(Cl)cc1 (stereo unspecified)	-3
CCOc1cccc(/C=C2\SC(=Nc3ccccc3C)N(c3ccccc3C)C2=O)c1	-3
Cc1cccc(C)c1-n1c(C)cc(/C=N\NC(=O)Nc2ccccc2)c1C	-4
C[n+]1c(-c2ccc(Cl)cc2)csc1NCc1ccccc1	1
CCCN1CNC(=S)N(C2CCCCC2)C1	11
CCOC(=O)c1c(C)sc(-c2c(-c3cc(C)ccc3C)[nH]c3c2c(=O)[nH]c(=O)n3C)c1O	49*
N=C(N)SCC1=NC(=O)NC(=O)C1	26*
CC1(C)CC(=O)C(C(c2ccccc2OC(=O)c2ccccc2)C2C(=O)CC(C)(C)CC2=O)C(=O)C1	-11
CC(C)Oc1c(-c2ccccc2)c(=O)c1=O	7
Cc1ccc(S(=O)(=O)C(F)F)cc1	9
COc1ccc(-c2ccnc(-n3ncc(C(=O)N4CCCCCC4)c3C)n2)cc1F	6
Cc1ccc(C)c(S(=O)(=O)N2CCC(C(=O)NC3CCCC3)CC2)c1	1
COc1cc(/C=C2\C(=O)NN(c3ccccc3)C2=O)cc(Cl)c1OCc1ccccc1C	19
CCN1C(=O)/C(=C\c2ccc(OC)cc2OC)C(=O)NC1=S	2
O=c1ccc(=O)n(-c2ccccc2)[nH]1	5
CCOc1ccccc1C(=O)Nc1ccc(O)cc1C	-5
C=CCN1C(=O)C(=O)C(C(=O)c2ccc(Cl)cc2)C1c1ccccc1 (stereo unspecified)	-2
CCN(Cc1nccn1C)C(=O)c1ccc(NC2CCOCC2)nc1	3
O=C(O)CCCCCN1C(=O)/C(=C2\SC(=S)N(CCCCCC(=O)O)C2=O)SC1=S	65*
Cn1cccc1/C=C1/C(=O)ON=C1c1ccccc1	2
Cc1cc2c(c(=O)o1)C(c1cccc(OCc3c(F)cccc3Cl)c1)C(C#N)C(=N)O2 (stereo unspecified)	-1
COC(=O)c1cc(NC(=O)Cc2cccs2)cc(C(=O)OC)c1	56*
CCn1cc(CN2C[C@H]3OC(=O)N(CCc4ccccn4)[C@H]3C2)cn1	-2
SMILES	RBX1-CUL1 inh
CC(=O)Nc1ncc(Cc2ccccc2)s1	3
Cc1ccc(-c2cn3c(n2)sc2cc(C(=O)NCCCN4CCCCCC4)ccc23)cc1	39*
CCS(=O)(=O)c1ncc(CN(C)CCOC)n1CCCc1ccccc1	-1
C=CCn1c(-c2ccc(Br)cc2)nc(=S)c2c1CCCC2	2
Nc1c(-c2ccc(Cl)cc2)cnc2c(-c3ccc(Cl)cc3)cnn12	4
O=C(NN1C(=O)/C(=C/c2ccc(Cl)cc2Cl)SC1=S)c1ccccc1Cl	1
Cc1cccc(N2NC(=O)/C(=C\c3cccs3)C2=O)c1	-6
COc1ccc(/C=C2\C(=O)NN(c3cccc(Cl)c3)C2=O)cc1OC	-8
O=C1NN(c2cccc(Cl)c2)C(=O)/C1=C\c1ccc(F)cc1	83*
Cc1cc(CN2CCN(Cc3ccc(F)c(F)c3)C(CCO)C2)cc(C)c1O (stereo unspecified)	2
C=CCOc1c(Cl)cc(/C=C2/SC(=O)NC2=O)cc1OCC	11
CCN(C(C)=O)c1ccc(Cl)cc1C(=O)O	-5
COc1cc(/C=C2\C(=O)NN(c3ccccc3)C2=O)cc(Cl)c1OCCCOc1ccccc1	93*
O=C(Nc1cnn(-c2ccc(C(=O)N3CCC(Oc4cccnc4)CC3)cc2)c1)c1ccoc1	8
O=C1CN(C(=O)c2ccc3oc(-c4ccc(C(F)(F)F)cc4)nc3c2)CCN1	1
Cc1cc(C(=O)N2CCN(C3CCCCC3)CC2)cs1	10
O=C(O)c1cc(C(F)(F)F)ccc1Sc1ccccc1	58*
OCC(O)Cn1c2cc(Br)ccc2c2ccc(Br)cc21 (stereo unspecified)	-1
CC(=O)c1sc(N2C(=O)C(=O)C(C(=O)c3cc4ccccc4o3)C2c2ccc(O)cc2)nc1C (stereo unspecified)	11
COc1ccc(C(C2C(=O)Oc3ccc(C)cc3C2=O)C2C(=O)Oc3ccc(C)cc3C2=O)cc1 (stereo unspecified)	69*
CCOC(=O)c1ccc(-n2c(C)cc(/C=C3\SC(=Nc4ccc(Cl)cc4)NC3=O)c2C)cc1	1
COc1ccccc1/C=C1/SC(=S)N(CCCCCC(=O)O)C1=O	15
CC(=O)c1ccccc1-c1ccc2c(c1)CC(CNC(=O)c1ccc(C)cc1C)O2 (stereo unspecified)	4
CC1=NN(c2ccc(C(=O)O)cc2)C(=O)/C1=C/c1cc(C(C)(C)C)c(O)c(C(C)(C)C)c1	12
O=C(CSc1ccccn1)N/N=C/c1cccnc1	-2
SMILES	RBX1-CUL1 inh
O=S(=O)(NCc1ccncc1)c1ccc(Cl)cc1	-1
CCN1CC=C2C(C#N)C(=N)C(C#N)(C#N)C(c3ccc(SC)cc3)C2C1 (stereo unspecified)	68*
O=C1c2ccccc2N(c2ccccc2)C(=O)C1Sc1ccccc1 (stereo unspecified)	5
O=C1C(=C/C=C/c2ccccc2Cl)C(=O)N(c2ccccc2)C(=S)N1c1ccccc1	9
CC1=C(C#N)C(=O)N(C)C(=O)/C1=C\c1ccc(-c2ccc(C(=O)OC(C)C)cc2)o1	-7
CC1(Cl)Cc2ccc(N)cc2NC1=O (stereo unspecified)	-6
